Screen size: about 5,500 compounds; about 2,000 (36%) were called active. Inconclusive results (about 18%) are left out. No stated cut-off is given here; in the data, active means normalized growth mostly below about 0.91 (no sharp cut-off); inconclusive means no clear call, values can overlap the other calls; inactive means mostly above about 0.92. The list shows a part of the results.
Assay: chemical genetic growth profiling, strain panel (AID 1159580);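 further: tested at 20 µM; growth read once vehicle control cultures reached saturation at 30 °C; 1 = growth at the plate median or of vehicle wells; lower values mean less growth of the strain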
Conditions: growth OD
[1] = S. cerevisiae deletion strains, locus YHR030C, strain SLT2, hits give low values
[2] = S. cerevisiae deletion strains, locus YJL095W, strain BCK1, hits give low values
[3] = S. cerevisiae deletion strains, locus YAL013W, strain DEP1, hits give low values
[4] = S. cerevisiae deletion strains, locus YAL040C, strain CLN3, hits give low values
[5] = S. cerevisiae deletion strains, locus YCL061C, strain MRC1 (second series), hits give low values
[6] = S. cerevisiae deletion strains, locus YDR150W, strain NUM1, hits give low values
[7] = S. cerevisiae deletion strains, locus YDR363W, strain ESC2, hits give low values
[8] = S. cerevisiae deletion strains, locus YER002W, strain NOP16, hits give low values
[9] = S. cerevisiae deletion strains, locus YGR078C, strain PAC10, hits give low values
[10] = S. cerevisiae deletion strains, locus YJR075W, strain HOC1, hits give low values
[11] = S. cerevisiae deletion strains, locus YMR263W, strain SAP30, hits give low values
[12] = S. cerevisiae deletion strains, locus YMR307W, strain GAS1, hits give low values
[13] = S. cerevisiae deletion strains, locus YNL153C, strain GIM3, hits give low values
[14] = S. cerevisiae deletion strains, locus YNL175C, strain NOP13, hits give low values
[15] = S. cerevisiae deletion strains, locus YNL197C, strain WHI3, hits give low values
[16] = S. cerevisiae deletion strains, locus YNL224C, strain SQS1, hits give low values
[17] = S. cerevisiae deletion strains, locus YNL322C, strain KRE1, hits give low values
[18] = S. cerevisiae deletion strains, locus YOR083W, strain WHI5 (second series), hits give low values
[19] = S. cerevisiae deletion strains, locus YPL055C, strain LGE1, hits give low values

Measured: normalized growth

CC(=O)NCCc1ccc(O)c(-c2c(O)c(O)c3c(c2O)C(=O)c2c(cc(O)c(C(=O)O)c2C(=O)O)C3=O)c1
inactive: [1] 1 | S. cerevisiae deletion strains, locus YHR079C, strain IRE1, hits give low values 1.01 | [2] 0.992 | S. cerevisiae deletion strains, locus YJR066W, strain TOR1, hits give low values 0.931 | S. cerevisiae deletion strains, locus YLR113W, strain HOG1, hits give low values 1.01 | S. cerevisiae deletion strains, locus YNL183C, strain NPR1, hits give low values 0.924 | S. cerevisiae deletion strains, locus YOR231W, strain MKK1, hits give low values 1.03 | S. cerevisiae deletion strains, locus YPL256C, strain CLN2, hits give low values 1.04

N#CC(=C(\N)Sc1ccccc1N)/C(C#N)=C(/N)Sc1ccccc1N
inactive: [3] 0.988 | [4] 0.974 | [5] 1.01 | [6] 1.01 | [7] 1 | [8] 1 | [9] 0.99 | [10] 0.97 | [11] 1 | [12] 0.995 | [13] 0.923 | [14] 0.981 | [15] 0.971 | [16] 0.973 | [17] 0.988 | S. cerevisiae deletion strains, locus YPL241C, strain CIN2, hits give low values 1.01
active: [18] 0.763

Cc1nc(N=Nc2cc(S(=O)(=O)O)c3cc([N+](=O)[O-])cc(S(=O)(=O)O)c3c2)c(COP(=O)(O)O)c(C=O)c1O
inactive: [3] 0.999 | [4] 1.02 | [5] 1 | [6] 0.995 | [7] 1.01 | [8] 1.02 | [9] 1 | [10] 1 | [14] 0.997 | [15] 1 | [16] 1.01 | [18] 1.01 | [19] 1.02

NC(N)=Nc1ccc(Cl)cc1
inactive: [3] 1.01 | S. cerevisiae deletion strains, locus YBR021W, strain FUR4, hits give low values 1.01 | S. cerevisiae deletion strains, locus YBR229C, strain ROT2, hits give low values 1.01 | S. cerevisiae deletion strains, locus YCL029C, strain bik1, hits give low values 1 | S. cerevisiae deletion strains, locus YDL035C, strain GPR1, hits give low values 1.02 | S. cerevisiae deletion strains, locus YDL074C, strain BRE1, hits give low values 1.04 | S. cerevisiae deletion strains, locus YDL101C, strain DUN1, hits give low values 1.03 | S. cerevisiae deletion strains, locus YDL134C, strain PPH21, hits give low values 1.02 | S. cerevisiae deletion strains, locus YDL185W, strain tfp1, hits give low values 1.01 | S. cerevisiae deletion strains, locus YDL192W, strain arf1, hits give low values 1.01 | S. cerevisiae deletion strains, locus YDR101C, strain arx1, hits give low values 0.99 | [6] 1.02 | S. cerevisiae deletion strains, locus YDR162C, strain NBP2, hits give low values 1.02 | S. cerevisiae deletion strains, locus YDR318W, strain mcm21, hits give low values 0.997 | S. cerevisiae deletion strains, locus YDR388W, hits give low values 0.997 | S. cerevisiae deletion strains, locus YDR502C, strain sam2, hits give low values 1 | S. cerevisiae deletion strains, locus YER110C, hits give low values 0.996 | S. cerevisiae deletion strains, locus YER155C, strain BEM2, hits give low values 1.01 | S. cerevisiae deletion strains, locus YER167W, strain BCK2, hits give low values 1.03 | S. cerevisiae deletion strains, locus YGL078C, strain dbp3, hits give low values 0.996 | S. cerevisiae deletion strains, locus YGL086W, strain mad1, hits give low values 1 | S. cerevisiae deletion strains, locus YGL248W, strain PDE1, hits give low values 1.01 | [9] 1.02 | S. cerevisiae deletion strains, locus YGR135W, strain pre9, hits give low values 0.998 | S. cerevisiae deletion strains, locus YGR229C, strain SMI1, hits give low values 1.03 | S. cerevisiae deletion strains, locus YGR252W, strain gcn5, hits give low values 0.972 | [1] 1 | S. cerevisiae deletion strains, locus YHR079C, strain IRE1 (second series), hits give low values 1 | S. cerevisiae deletion strains, locus YHR094C, strain hxt1, hits give low values 0.988 | S. cerevisiae deletion strains, locus YHR129C, strain ARP1, hits give low values 1.01 | S. cerevisiae deletion strains, locus YHR200W, strain rpn10, hits give low values 0.999 | S. cerevisiae deletion strains, locus YIL066C, strain RNR3, hits give low values 1.02 | S. cerevisiae deletion strains, locus YIL073C, strain SPO22, hits give low values 1.09 | S. cerevisiae deletion strains, locus YIL125W, strain kgd1, hits give low values 1 | S. cerevisiae deletion strains, locus YIR030C, strain dcg1, hits give low values 0.992 | [2] 1.02 | S. cerevisiae deletion strains, locus YJL134W, strain LCB3, hits give low values 1.01 | S. cerevisiae deletion strains, locus YJL168C, strain set2, hits give low values 1 | S. cerevisiae deletion strains, locus YJL187C, strain SWE1 (second series), hits give low values 1.01 | [10] 1.01 | S. cerevisiae deletion strains, locus YKL009W, strain mrt4, hits give low values 0.987 | S. cerevisiae deletion strains, locus YKL068W, hits give low values 0.988 | S. cerevisiae deletion strains, locus YKL085W, strain MDH1 (second series), hits give low values 1.01 | S. cerevisiae deletion strains, locus YKL085W, strain MDH1, hits give low values 1.01 | S. cerevisiae deletion strains, locus YKL190W, strain CNB1, hits give low values 1.02 | S. cerevisiae deletion strains, locus YKR001C, strain vps1, hits give low values 0.999 | S. cerevisiae deletion strains, locus YLR039C, strain RIC1, hits give low values 1.1 | S. cerevisiae deletion strains, locus YLR058C, strain SHM2, hits give low values 1.01 | S. cerevisiae deletion strains, locus YLR102C, strain apc9, hits give low values 0.998 | S. cerevisiae deletion strains, locus YLR262C, strain YPT6, hits give low values 1.07 | S. cerevisiae deletion strains, locus YLR268W, strain sec22, hits give low values 0.996 | S. cerevisiae deletion strains, locus YLR330W, strain CHS5, hits give low values 1.02 | S. cerevisiae deletion strains, locus YLR342W, strain FKS1 (second series), hits give low values 1.05 | S. cerevisiae deletion strains, locus YLR371W, strain rom2, hits give low values 0.996 | S. cerevisiae deletion strains, locus YLR418C, strain cdc73, hits give low values 1 | S. cerevisiae deletion strains, locus YML016C, strain PPZ1, hits give low values 1.02 | S. cerevisiae deletion strains, locus YML032C, strain rad52, hits give low values 0.961 | S. cerevisiae deletion strains, locus YML124C, strain tub3, hits give low values 0.99 | S. cerevisiae deletion strains, locus YMR078C, strain ctf18, hits give low values 0.995 | S. cerevisiae deletion strains, locus YMR223W, strain ubp8, hits give low values 0.998 | [11] 1.02 | [12] 1.01 | S. cerevisiae deletion strains, locus YNL067W, strain RPL9B, hits give low values 1.01 | S. cerevisiae deletion strains, locus YNL128W, strain TEP1, hits give low values 1.05 | [13] 1.02 | S. cerevisiae deletion strains, locus YNL233W, strain BNI4, hits give low values 1.01 | S. cerevisiae deletion strains, locus YNL250W, strain rad50, hits give low values 0.984 | S. cerevisiae deletion strains, locus YNL271C, strain bni1, hits give low values 1 | S. cerevisiae deletion strains, locus YNL298W, strain CLA4, hits give low values 0.997 | S. cerevisiae deletion strains, locus YNL307C, strain MCK1, hits give low values 1 | [17] 1.01 | S. cerevisiae deletion strains, locus YNR052C, strain pop2, hits give low values 0.993 | S. cerevisiae deletion strains, locus YOL006C, strain TOP1, hits give low values 1.18 | S. cerevisiae deletion strains, locus YOL012C, strain htz1 1.11 | S. cerevisiae deletion strains, locus YOL147C, strain pex11, hits give low values 0.995 | S. cerevisiae deletion strains, locus YOR061W, strain CKA2, hits give low values 1.02 | S. cerevisiae deletion strains, locus YOR136W, strain idh2, hits give low values 0.997 | S. cerevisiae deletion strains, locus YOR144C, strain elg1, hits give low values 0.984 | S. cerevisiae deletion strains, locus YOR184W, strain ser1, hits give low values 1.02 | S. cerevisiae deletion strains, locus YOR316C, strain cot1, hits give low values 1 | [19] 1.05 | S. cerevisiae deletion strains, locus YPR119W, strain clb2, hits give low values 0.988 | S. cerevisiae deletion strains, locus YPR141C, strain kar3, hits give low values 0.997 | S. cerevisiae deletion strains, locus YPR163C, strain tif3, hits give low values 0.997 | S. cerevisiae deletion strains, locus YPR167C, strain met16, hits give low values 0.997 | S. cerevisiae deletion strains, strain wtn01, hits give low values 0.999 | S. cerevisiae strains, strain wild type, hits give low values 1.01
active: S. cerevisiae deletion strains, locus YJR043C, strain POL32, hits give low values 1.17 [resistant] | S. cerevisiae deletion strains, locus YOR069W, strain VPS5, hits give low values 1.11 [resistant]
